Screens (PubChem)
HCV inh: qHTS Assay for Inhibitors of Hepatitis C Virus (HCV); Huh7.5.1 HCVcc-Cre infection, luciferase reporter, 44 h; Potency, µM (doses to about 41.8 µM), for the others: at the top dose activity change, negative = inhibition, actives largely listed as inhibitors; 340,000 compounds, 3.4% hits; further: on the % scale 0 is the no-effect control and ±100 the full control effect
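Antiviral activity was scored by luciferase reporter output from cells infected with HCVcc-Cre (~0.5 moi) in presence of compound, 44 h infection period, cells seeded 1,000/well 4 h prior.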
VACV Venus inh: qHTS for Stage-Specific Inhibitors of Vaccinia Orthopoxvirus: Venus Reporter Primary qHTS. Vaccinia virus Venus reporter expression, fluorescence. Potency, µM (series often up to 36.5 µM), inactives show top-dose activity change, negative = inhibition, most hits filed as inhibitors. 330,000 compounds, 0.46% hits. AID 720580, 2013; calls by dose curve; tested in A549 cells; further: on the % scale 0 is the no-effect control and ±100 the full control effect; nearly all actives have a fitted effect of over 30% in size
NS1 function inh: qHTS Assay for Inhibitors of Influenza NS1 Protein Function; Potency, µM (doses to about 46.1 µM), inactives show at the highest dose activity, positive = more growth; 270,000 compounds, 0.4% hits; calls by dose curve; further: actives are rising curves; nearly all actives have a fitted effect of over 50% in size
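Read-out: OD600 growth recovery of NS1-expressing budding yeast. Cells grown overnight at 30C in -URA glucose medium, washed, resuspended and diluted 1:100 in 2% galactose assay medium, pH 6.0. Same strain lacking NS1 served as positive control.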
Pf growth 48h: Primary qHTS for delayed death inhibitors of the malarial parasite plastid, 48 hour incubation | Potency, µM (top dose mostly 28.7 µM), for inactives: at the top dose activity change, negative = inhibition, actives largely listed as inhibitors | AID 504832, 2011 | 310,000 compounds, 5.9% hits | P. falciparum luciferase growth in erythrocytes, 48 h; further: on the % scale 0 is the no-effect control and ±100 the full control effect
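Parasite viability was followed by luminescence of a genomically integrated firefly luciferase. Cultures held 0.1% parasitemia at 2% hematocrit (final), incubated under 5% CO2 at 37 C.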
Vaccinia mCherry: qHTS for Stage-Specific Inhibitors of Vaccinia Orthopoxvirus: mCherry Reporter Primary qHTS. Vaccinia virus mCherry reporter infection, fluorescence. Potency, µM (highest dose often 36.5 µM), for inactives: top-dose activity change, negative = inhibition, usual class: inhibitors. 310,000 compounds, 0.63% hits; calls by dose curve; tested in A549 cells; further: on the % scale 0 is the no-effect control and ±100 the full control effect; nearly all actives have a fitted effect of over 35% in size
Pf growth 96h: Primary qHTS for delayed death inhibitors of the malarial parasite plastid, 96 hour incubation; P. falciparum luciferase reporter growth, 96 h; Potency, µM (titrated, usually from 28.7 µM), inactives show top-dose activity change, negative = inhibition, hits mostly inhibitors; 320,000 compounds, 6.9% hits; AID 504834, 2011; further: on the % scale 0 is the no-effect control and ±100 the full control effect
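Two parasite generations (96 h, 37 C, 5% CO2) of compound exposure in infected erythrocytes (0.05% parasitemia, 2% hematocrit). Luciferase-reporter P. falciparum; decreased luminescence indicates inhibited growth, aimed at apicoplast-acting delayed death.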
Numbers without * were called inactive; i = inactive; ? = inconclusive; / = no result given; ! = not confirmed by another sample; [ ] = remark or other dose. Sampled rows, rich in hits. Any-hit rate of the full collection: about 11%. Unless noted, the call rests on the fitted dose curve; in most records, active means well fitted inhibition curve with a large enough effect; inconclusive means small, poorly fitted or top-dose-only effect, or another doubt; inactive means no such curve, though single readings can be large or run the other way. Potency means the concentration at half of the fitted maximal effect.

SMILES	HCV inh	VACV Venus inh	NS1 function inh	Pf growth 48h	Vaccinia mCherry	Pf growth 96h
N#Cc1ccc(CSc2nnc(-c3ccncc3)n2CCc2ccccc2)cc1	-9.7%	/	-3.0%	-20.8%	/	75.3%
COCCn1c(Br)nc2c1c(=O)n(C)c(=O)n2C	1.2%	-20.0%	4.2%	-8.1%	i	453.8%
COc1cc2c(cc1NC(=O)CN(C)Cc1ccc(OC)c(OC)c1)oc1ccccc12	3.55µM*	/	-19.0%	9.28µM*	/	7.38µM*
CC(C)(C)c1cc(C(=O)N/N=C/c2cc3c(cc2Br)OCO3)n[nH]1	11.2µM*	/	1.4%	?	/	?
CCc1cc(=O)oc2cc(C)cc(OC(C)C(=O)NCc3ccccn3)c12 (stereo not given)	-14.4%	/	-7.3%	3.7µM*	/	2.08µM*
O=C(Nc1ccc(Br)cc1)c1cc([N+](=O)[O-])cc([N+](=O)[O-])c1	?	-3.6%	4.9%	2.62µM*	-2.8%	4.5%
O=C(COc1cc(Cl)c(Cl)cc1Cl)Nn1cnnc1	15.1%	-3.7%	-0.6%	1.4%	0.9%	41.8%
O=C(NCc1ccco1)C1CCN(S(=O)(=O)N2CCC3(CC2)OCCO3)CC1	1.3%	-9.1%	3.3%	4.0%	i	?
COc1ccc(C2C3=C(CCCC3=O)Nc3ccc4ncccc4c32)cc1OC (stereo not given)	?	3.7%	/	-26.9%	-2.7%	0.294µM*
COc1ccc(Cl)cc1NC(=O)CN1c2ccccc2CC1C (stereo not given)	8.91µM*	-6.1%	/	?	-13.8%	-26.5%
CCCCCCC(=O)N(O)C1CC(=O)N(Cc2ccccc2)C1=O (stereo not given)	-7.0%	/	-30.7%	5.86µM*	/	/
CC(=O)Oc1ccc2ccccc2c1C(NC(=O)C(C)C)c1cccc([N+](=O)[O-])c1 (stereo not given)	?	?	-5.7%	1.85µM*	?	/
CCOc1ccccc1C(=O)Nc1cccc2cccnc12	11.2µM*	-17.5%	-78.8%	?	i	?
c1csc(C2=NC(c3ccncc3)=Nc3ccccc3N2)c1	/	-20.7%	/	/	-17.3%	/
CCN(CC)C(=O)Cn1cc(/C=C(\C#N)C(=O)NC2CC2)c2ccccc21	-7.6%	/	27.0%	14.7%	/	-18.0%
CCCCCCN1C[C@H](n2cc(C3CC3)nn2)[C@@H](O)C[C@@H]1c1ccccc1	/	11.2µM*	/	/	?	/
Cc1nn(C(C)C(=O)N2CCN(c3ccccn3)CC2)c(=O)c2cc3occc3n12 (stereo not given)	9.2%	-2.9%	-4.2%	10.5%	-17.1%	83.8%
O=C(NCC1CCCO1)c1ccc2c(c1)C(=O)N(C1CCCCC1)C2=O (stereo not given)	-10.3%	-17.1%	-14.3%	3.6%	i	?
CCOCCCNc1nc(=S)[nH]c2cc(OC)c(OC)cc12	16.7%	-19.3%	-8.2%	?	-13.0%	?
COc1cc2ccccc2cc1C(=O)NC(=S)Nc1nnn(C)n1	-6.9%	-7.0%	24.2%	3.6%	-16.3%	?
CCCCCCCOC(=O)C1=C(C)Nc2ncnn2C1c1cccs1 (stereo not given)	?	-8.8%	5.4%	10.4µM*	-7.2%	38.6%
COc1cccc(CNc2cnc3ccccc3c2)c1O	-24.1%	-26.5%	5.1%	i	-23.1%	?
CC(=O)Nc1ccc(S(=O)(=O)NC(C(=O)O)C2=CCC=CC2)cc1 (stereo not given)	18.6%	-10.6%	-4.3%	28.1%	-12.1%	3.7µM*
CN1CCN(C2=Nc3cc(Cl)ccc3Nc3ccccc32)CC1	0.1%[8.37 µM]	-16.0%	-5.8%	16.9µM*	-3.4%	?
Nc1c(C(=O)Nc2ccccc2)c2nc3ccccc3nc2n1-c1ccc(O)cc1	?	?	-0.8%	13.1µM*	?	-18.8%
SMILES	HCV inh	VACV Venus inh	NS1 function inh	Pf growth 48h	Vaccinia mCherry	Pf growth 96h
COc1ccc(C#Cc2c(-c3ccccc3)n(C)c3ccccc23)cc1	?	-22.3%	/	/	-15.6%	/
O=C(Cn1c(NCCCO)nc2ccccc21)c1ccc(Br)cc1	-4.5%	-2.1%	-6.4%	/	-17.6%	-27.1%
O=C(N/N=C\C=C\c1ccco1)c1cncc(Br)c1	-8.6%	-10.7%	3.5%	-0.7%	-11.9%	10.9%
CCc1cccc(NC(=O)C2CCCN2C(=O)Nc2ccc(C)cc2)c1 (stereo not given)	5.6%	-7.6%	-0.3%	39.0%	i	-3.6%
CCc1noc(C)c1C(=O)N1CCN(c2ccc([N+](=O)[O-])cc2)CC1	/	-16.3%	/	/	-10.3%	/
O=C(NNc1ccccn1)C(=O)NNS(=O)(=O)c1ccc(F)cc1	?	-27.9%	/	0.1%	?	15.9%
NC(=S)N/N=C1\CCSc2ccc(Cl)cc21	?	?	6.4%	-3.4%	?	?
Cc1ccc(-n2cc(CN3CCC(CO)(Cc4cccc(C(F)(F)F)c4)CC3)cn2)cc1	11.2µM*	11.2µM*	-10.4%	?	?	?
Cc1cccc(OCC(=O)Nc2nnc(-c3ccco3)s2)c1	6.7%	0.6%	8.7%	8.6%	i	5.22µM*
COc1ccc(OC)c(-c2nc(C(=O)NC3CCN(Cc4ccccc4)CC3)cc3c2[nH]c2ccccc23)c1	6.31µM*	-18.8%	-3.4%	8.28µM*	-29.1%	3.7µM*
CC(CN1CCOCC1)C(=O)O (stereo not given)	9.7%	11.5%	1.0%	-25.0%	/	9.28µM*
Cc1ccc(NC(=O)CNc2cc(S(=O)(=O)N3CCOCC3)ccc2NCC2CCCO2)cc1F (stereo not given)	?	-18.5%	-42.4%	?	-3.8%	?
C/C(=N\NC(=O)c1nc2ccccn2c1C)c1ccco1	-16.9%	-12.0%	2.3%	70.8%	i	81.8%
COc1cc(C2CC(=O)Oc3c(C(CCN4CCN(c5ccccc5)CC4)c4ccc(N(C)C)cc4)c(OC)cc(OC)c32)cc(OC)c1OC (stereo not given)	-6.3%	-10.7%	-31.4%	4.15µM*	i	4.15µM*
O=C(O)c1ccc(CNCc2cc(Cl)ccc2O)cc1	23.5%	-10.3%	/	24.4%	i	?
C/C(=N\Nc1cccc2cccnc12)c1ccccc1O	10.0%	-4.2%	/	368.1%	?	i
CCCCc1nc(Cl)c(CO)n1Cc1ccc(-c2ccccc2-c2nn[nH]n2)cc1	0.562µM*	-13.6%	17.6%	13.5µM*!	-11.4%	7.57µM*
